Measurements published in PubChem BioAssay AID504773 (Broad Institute, 2011).
Measured potencies and affinities stand elsewhere. A number with no mark means an inactive call.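 The calls were made as follows: active = polarization signal falls with dose and the fitted half-maximal concentration is at or below ten times the sample's top valid dose; inconclusive = flat curve at 30 to 70% inhibition, or poor fit; inactive = signal rises, flat within 30%, or potency beyond limit.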

Biological target: Golgi-associated PDZ and coiled-coil motif-containing protein (Homo sapiens) (UniProt Q9HD26)
Assay: potency against CAL PDZ-peptide interaction – biochemical, fluorescence polarization, Cerulean-tagged CAL PDZ, cherry-picks, dose response (AID 504773);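 also: 0% = DMSO neutral wells and -100% = excess unlabeled competitor peptide wells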
Conditions: CAL PDZ-peptide binding, 1 h; series mostly up to 50 µM; activity change, negative = inhibition: at the top concentration

Row | Compound | activity change, negative = inhibition [%]
1 | Cc1cc(C)nc(CCNC(=O)c2cc(COc3c(C)cccc3C)on2)n1 | 17.2
2 | CCNC(=S)N(CCN(CC)CC)Cc1cc2cc3c(cc2[nH]c1=O)OCCO3 | -12
3 | CC1CCN(C(=O)COC(=O)c2cccs2)CC1 | -53.2
4 | COc1ccc(Oc2nc3c(c(=O)n(C)c(=O)n3C)n2C)cc1 | 8.81
5 | COc1ccc(CCn2c(=S)[nH]c3ccc(N4CCOCC4)cc3c2=O)cc1OC | -31.4
6 | C=CCNC(=S)Nc1ccc(C)c(S(=O)(=O)N2CCCCC2)c1 | -15.4
7 | Cc1cccc(CN2CCc3c([nH]c4ccccc34)C2CC(C)C)n1 (configuration not stated) | 7.87
8 | O=C(O)CCCC(=O)N1N=C(c2ccccc2)CC1c1ccc2c(c1)OCO2 (configuration not stated) | -37.2
9 | COc1ccc(/C=C2\N=C(c3ccc(C)cc3)OC2=O)cc1 | -21.2
10 | O=C(OCc1ccc(Br)cc1)c1cccnc1 | -10.8
11 | CC(C)n1cc(C(=O)N2CCCC(N3CCN(c4ccc(F)cc4)CC3)C2)cn1 (configuration not stated) | -11
12 | COc1cc([N+](=O)[O-])ccc1NC(=O)CN1CCN(C(=O)c2ccco2)CC1 | -0.592
13 | O=C(NNC(=O)c1ccc(Cl)c(Cl)c1)c1cccnc1 | 12.3
14 | CC(=O)c1ccc(S(=O)(=O)N2CCN(c3ccccc3F)CC2)cc1 | 31.2
15 | CCCCNC(=S)NNc1c(Cl)cc(Cl)cc1Cl | -19.6
16 | CCn1c(=O)c(C(C)=O)c(O)c2ccccc21 | 7.91
17 | Cc1cc(C)c2nc(-c3ccncc3)cc(C(=O)N3CCN(Cc4ccccc4Cl)CC3)c2c1 | -33.1
18 | Brc1cccc(CNCC2CCCO2)c1 (configuration not stated) | 5.13
19 | Cc1ccc2nc(NCc3ccc(F)cc3)c3nncn3c2c1 | 4.85

Row | Compound | activity change, negative = inhibition [%]
20 | Cc1ccc2nc(NC(=O)COC(=O)c3ccncc3)sc2c1 | 5.09
21 | COc1ccc(S(=O)(=O)N2CCOCC2)cc1NC(=O)CN1CCCCCC1 | 4.33
22 | Cc1nn2c3ccccc3nc2c2ccccc12 | -34.8
23 | CC(C)CNC(=O)CN1C(=O)NC(Cc2c[nH]c3ccccc23)C1=O (configuration not stated) | 13.9
24 | Cc1ccc(SCC(=O)NCc2ccc(F)cc2)cc1 | 10.2
25 | CN(C)S(=O)(=O)c1ccc(Cl)c(NC(=O)CSc2nnnn2-c2ccc(O)cc2)c1 | -24.1
26 | C/C(=N\NC(=O)c1cc(-c2ccc(C)s2)nc2ccccc12)c1cccnc1 | 6.59
27 | CC(NS(=O)(=O)c1ccc(Cl)c(Cl)c1)C(=O)OCC(=O)Nc1ccc2c(c1)OCO2 (configuration not stated) | 1.21
28 | COc1ccc(C(=O)c2ccc(C)cc2)c(OC)c1OC | 6.19
29 | Cc1c(NC(=O)CN2CCC(C(N)=O)CC2)cccc1[N+](=O)[O-] | 7.36
30 | O=C(COC(=O)c1cccc(O)c1)NC(=O)Cc1ccccc1 | 7.51
31 | CCOC(=O)CCC(=O)Nc1ccc(S(=O)(=O)N2CCC(C)CC2)cc1 | 10.4
32 | O=C(Oc1c(CN2CCOCC2)cc(Cl)c2cccnc12)c1ccc(F)cc1 | -18
33 | COc1ccccc1NC(=O)N(c1c(N)n(Cc2ccccc2)c(=O)[nH]c1=O)C1CCCC1 | 26.7
34 | COCCN(C(=S)Nc1ccccc1OC)C1CCN(C(C)C)CC1 | 7.01
35 | COc1ccc(C(CNC(=O)COc2ccccc2-c2ccccc2)N2CCOCC2)cc1 (configuration not stated) | -0.19
36 | O=C(O)c1cccc(Nc2ccc([N+](=O)[O-])cn2)c1 | 18.4
37 | O=C(c1cccc(Oc2c(Cl)cccc2[N+](=O)[O-])c1)N1CCOCC1 | 6.74
